In all, about 33,000 sequences were measured (“E-score (-0.5 to 0.5)”: median about -0.016, highest 2% from about 0.31 on). This excerpt belongs to a sample that is enriched for the highest values.
Molecular target: Cst6 (UniProt P40535)
Assay: PBM E-score (8-mer binding enrichment) (E-score (-0.5 to 0.5)); higher = stronger / more preferred TF binding
Details: protein concentration: 200 nM; construct: GST-DNA-binding domain
Method: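 Universal 'all 10-mer' protein binding microarrays (Agilent AMADID 015681) probed with GST-tagged S. cerevisiae TFs (full-length or DBD) made by in vitro transcription/translation (PURExpress), about 100-200 nM. Bound TF was detected with fluorescent anti-GST. Each ungapped 8-mer (which stands for itself and its reverse complement) is scored by the PBM enrichment score (E-score), a modified Wilcoxon-Mann-Whitney statistic from -0.5 to +0.5, computed with the Universal PBM Analysis Suite. Scale: above 0.35 generally sequence-specific binding.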

UniProt P40535, sequence (P40535 whole entry): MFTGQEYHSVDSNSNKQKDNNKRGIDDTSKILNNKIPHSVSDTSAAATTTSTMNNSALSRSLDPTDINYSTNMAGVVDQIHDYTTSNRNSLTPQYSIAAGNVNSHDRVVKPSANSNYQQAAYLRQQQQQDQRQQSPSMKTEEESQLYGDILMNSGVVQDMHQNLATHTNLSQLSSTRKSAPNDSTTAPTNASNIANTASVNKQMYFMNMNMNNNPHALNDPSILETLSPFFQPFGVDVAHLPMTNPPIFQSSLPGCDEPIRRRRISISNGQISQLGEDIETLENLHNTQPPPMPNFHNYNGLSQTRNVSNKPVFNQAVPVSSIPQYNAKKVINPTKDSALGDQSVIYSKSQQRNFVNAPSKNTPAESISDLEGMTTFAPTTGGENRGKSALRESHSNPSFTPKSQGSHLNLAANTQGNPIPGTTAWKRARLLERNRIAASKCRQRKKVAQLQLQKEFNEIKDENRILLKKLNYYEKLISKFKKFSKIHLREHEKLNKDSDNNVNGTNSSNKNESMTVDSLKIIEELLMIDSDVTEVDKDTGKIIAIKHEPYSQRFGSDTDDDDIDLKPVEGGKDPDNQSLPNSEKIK

Sequence | PBM E-score
CAACGTTG | 0.31
TATCACCA | 0.123
GATGATAA | 0.257
ACGGTGAC | 0.307
GACATCCC | -0.0212
AGAAAAAT | 0.17
AACTGATT | 0.0959
ACCAAACA | 0.277
ACGCGGCT | 0.248
CAGACAGC | -0.185
CGCCATGC | 0.0733
GGGTGACC | -0.0338
CATGACAG | 0.118
ATCAAAGG | -0.0902
GAGTTACC | -0.0903
GTTGGACA | -0.0168
ATAACGTG | 0.213
AGCAAGCG | -0.11
AGTGATAT | 0.0988
GAAGTGGA | -0.16
ACGGCACA | 0.327
AATCCCTC | -0.0193
CCAAGCCG | -0.182
ACGCGGCA | 0.28
CTGTCATC | 0.186

Sequence | PBM E-score
CTTATGAC | 0.368
AAATTACG | 0.336
CCAGATAG | -0.0711
AATCCGAG | -0.0702
ATTGAGGG | -0.186
AAGATTAC | 0.127
CGGCCGCC | -0.0119
CGTCGTCA | 0.258
ATCGACCA | -0.228
ATCGCTGG | -0.217
AAATCCTA | 0.0429
CAGGCATC | -0.213
CGGCGGTA | 0.128
ACGTATGC | 0.32
CCAGACCG | -0.0843
ACAATGAT | 0.269
GAAAAAAA | 0.258
CCGATGAG | -0.087
ATGTCAGC | 0.225
GTGACACA | 0.322
GATTACGA | 0.364
TCAGGGAA | -0.141
AGTAGGTA | -0.0379
GAACGGCA | 0.352
AGCTGAGA | -0.101

Sequence | PBM E-score
CGACCTAA | 0.11
AATAAGAT | 0.232
ACTACGTC | 0.157
CCCAGGAA | -0.176
TAATGCCA | 0.197
TCGGAAAA | 0.113
TCGTATCA | 0.127
GCACTGCC | 0.0838
ATAATTAT | 0.342
GATGTAAC | 0.341
AATGATTA | 0.344
AACTCTGT | 0.0458
ACTACGTA | 0.343
TCGCCTAA | -0.0175
GTATATTA | 0.261
ACGTAAGA | 0.448
CGGCGTCC | 0.113
ATTGGCCC | -0.36
CCGGCGCA | -0.107
CAGATGAG | 0.0374
AAACGCAA | 0.254
TAGTGATA | 0.088
GAACGGTC | -0.223
ATGGCGTC | 0.311
AGCCAGTG | -0.171

Sequence | PBM E-score
CCTGCGCG | -0.0722
TGAAATCA | 0.322
ATCATGCA | 0.109
AAAGCCCA | 6e-05
CAAAAGCA | -0.0642
AGTAATGC | 0.0951
GGTTTTGA | 0.105
AAGACGAG | -0.203
ACGGCGCC | 0.364
AGACCACC | -0.137
ATTCTGAC | 0.181
AACAATAC | 0.156
GTGCAGAA | 0.0789
GCTAGTAA | 0.0344
AGCCACAG | -0.232
CAATGACC | 0.148
GGGACGCA | -0.173
AATCGTCT | 0.11
GTTACGAA | 0.16
CAAGTGCC | 0.0401
CGTAATTA | 0.362
CTGTCGCA | -0.146
AAGGTAAT | 0.129
CACAGTGC | -0.024
CCTCATAG | 0.0666

Sequence | PBM E-score
ATTATTAC | 0.339
CGATTACC | -0.107
CAGGATGC | -0.125
AAACAGGC | -0.0905
CGTAAAGA | 0.167
CGGTATGC | -0.111
ACATCATC | 0.462
ATGTGGGG | -0.237
AGACGTAA | 0.371
CAATATAG | 0.0707
CCCTTCCG | -0.274
AATGATTC | 0.225
CTCGTCAG | 0.127
CGGTCGTA | -0.304
AGGTCATC | 0.231
GGCATCAC | 0.227
AGACGCAT | -0.0757
ACTCCTTC | -0.234
TCGCCAGA | -0.0255
GCTCGTCA | 0.238
GTCTGGGA | -0.281
CGCACGGA | 0.154
ATCAGTGA | 0.136
ATGCGTCA | 0.444
CGACGGGC | 0.0567

Sequence | PBM E-score
AGATTACT | 0.144
GTCAGTGA | 0.308
CATATATC | 0.121
AAGTGAAA | 0.193
ATGACGCG | 0.463
GGGTTAAA | -0.06
GGTCACCA | -0.148
TCTTGACA | 0.053
GGCACGCA | -0.0289
CGTAATCA | 0.427
AAATTATG | 0.164
AACGTACC | -0.185
GGTCATAA | 0.213
ATAGATGC | -0.0272
GATTAAAA | 0.242
CCGTATGA | 0.226
AGTGATGG | 0.0422
AAGTAAAG | -0.172
ACGGCAGA | 0.064
ATTCACAC | 0.134
AAACGTTG | -0.106
CTCCAGAC | -0.158
ACGTCATG | 0.495
AAGGAGGG | -0.0908
ACGTCGAG | -0.115

Sequence | PBM E-score
ACAACCAC | 0.133
CATCTAAA | 0.194
AACCTACG | -0.043
CCTTCTCG | -0.264
AAATGACT | 0.0956
TGACATAA | 0.477
CTCGTCAC | 0.349
CGCATAAG | 0.102
CTCACGGC | 0.105
CTAGTCAA | -0.127
CTCGGACC | -0.18
CAACCAAG | 0.0364
GCCGTCAC | 0.334
AATCGGGT | 0.191
TGAACCAA | 0.184
CCTCGAAA | 0.0797
CATACGGC | 0.321
ATGATGAA | 0.367
ACAAAAAA | 0.311
CCGATGAA | 0.0447
AGTCACTC | -0.033
ATGGGTCC | -0.242
